Test [1] can be described thus: small molecules captured by biotinylated probe aFSTL3 – biochemical, small-molecule microarray, fluorescence 635/667, stem cell growth factor project, primary screen (AID 1064).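 Also: measures binding of the biotinylated anti-FSTL3 antibody to printed compounds.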 The settings on record: higher = more signal.
Test [2] in a line: binders from COS7 lysate, DM2A8 probe, primary screen, torsin A project, cell lysate, small-molecule microarray, fluorescence 635/667 (AID 1065). To be noted: higher = more signal, COS7 lysate expressing mutant human TOR1A.
A short description of test [3]: small molecules captured by biotinylated probe aFGF2 – biochemical, small-molecule microarray, fluorescence 635/667, stem cell growth factor project, primary screen (AID 1067).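 Also: measures binding of biotinylated aFGF2 protein to printed compounds on slides; z-score merges feature fluorescence and signal-to-noise across triplicate slides.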 The settings on record: higher = more signal.
Test [4] is described as follows: small molecules captured by biotinylated probe aFGF10 – biochemical, small-molecule microarray, fluorescence 635/667, stem cell growth factor project, primary screen (AID 1071).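 Also: score merges 667 nm spot intensity and signal to noise from triplicate slides.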 To be noted: higher = more signal.
In test [5] the target is Neurogenic locus notch homolog protein 2 (Homo sapiens) (UniProt Q04721). Description: small molecules binding Notch2 protein – biochemical, small-molecule microarray, 635 nm fluorescence, stem cell growth factors, primary screen (AID 1073). The settings on record: higher = more signal.
Test [6] concerns the target Pro-neuregulin-1, membrane-bound isoform (Homo sapiens) (UniProt Q02297). Put plainly: small molecules binding neuregulin-1 protein – biochemical, small-molecule microarray, fluorescence 635/667, psychiatric disease protein project, primary screen (AID 1075).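 Also: score combines 667 nm spot fluorescence with signal to noise.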 The settings on record: NRG1 binding, 635 nm fluorescence, higher = more signal.
Test [7] relates to Neuregulin-1 EGF-like domain. Put plainly: small molecules binding NRG1 EGF domain – biochemical, small-molecule microarray, 635 nm fluorescence, primary screen (AID 1081).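 Also: binding of the protein to compounds printed on small-molecule microarray slides.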 The settings on record: higher = more signal.
Test [8] can be described thus: FRG1 expression reporter modulators in myotubes – cell-based, C2C12 myotubes, firefly/Renilla luciferase, luminescence, FRG1 inhibition for FSHD, primary screen (AID 1084). The settings on record: FRG1 promoter luciferase, higher = more signal, called active from +8 up or from −8 down.
The nature of test [9]: small molecules captured by biotinylated probe aFST – biochemical, small-molecule microarray, fluorescence 635/667, stem cell growth factor project, primary screen (AID 1086).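 Also: score merges 667 nm fluorescence with signal-to-noise of each printed compound spot.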 To be noted: higher = more signal.
Test [10] can be described thus: binders of probe aHhip on microarray, primary screen, stem cell growth factor project, biochemical, small-molecule microarray, fluorescence 635/667 (AID 1087).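 Also: score merges spot fluorescence at 667nm with spot signal to noise ratio.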 The settings on record: higher = more signal.
Test [11] deals with PRMT1 (protein arginine N-methyltransferase 1). Put plainly: small molecules binding arginine methyltransferase PRMT1 – biochemical, small-molecule microarray, 635 nm fluorescence, primary screen (AID 1088).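 Also: binding of Prmt1 protein to compounds spotted on small-molecule microarray slides.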 The settings on record: higher = more signal.
Test [12] can be described thus: growth effects on S. cerevisiae YJM789 – YJM789 clinical isolate, OD600, 24 h, basal, primary screen (AID 1089).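 Also: growth of clinical yeast isolate S. cerevisiae YJM 789 seeded 1000 cells per well; test concentration not given here.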 To be noted: higher = more signal, called active from +8 up or from −8 down.
Test [13] in a line: S. pombe growth modifiers, basal conditions – strain 972, OD600, 24 h, no modulator, primary screen (AID 1090).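 Also: basal condition with compound alone and no growth modifier present; test concentration not given here.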 The settings on record: S. pombe 972 growth, higher = more signal, called active from +8 up or from −8 down.
Test [14] in a line: budding yeast growth modifiers under rapamycin – strain BY4716, OD600, 96 h, primary screen (AID 1091). Also: test concentration not given here. To be noted: S. cerevisiae BY4716 + rapamycin, higher = more signal, called active from +8 up or from −8 down.
Test [15] has as its target Torsin-1A-interacting protein 2 (Homo sapiens) (UniProt Q8NFQ8). Description: small molecules binding lysate-expressed LULL1 – cell lysate, human LULL1 lysate, 635/667 nm fluorescence, primary screen (AID 1092).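 Also: probe is lysate of COS7 cells overexpressing human LULL1; score merges per-feature 667 nm fluorescence with signal-to-noise.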 The settings on record: small-molecule microarray, hLULL1 lysate binding, 635 nm fluorescence; higher = more signal.
A short description of test [16]: optical density change of DRC41 E. coli – strain DRC41, OD650, 24 h, E. coli filamentation project, primary screen (AID 1093).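 Also: MC1000 strain lacking acrAB efflux and sulA so SOS filamentation is blocked; test concentration not given here.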 To be noted: E. coli DRC41 growth, higher = more signal, called active from +8 up or from −8 down.
A short description of test [17]: probe aLefty2 binding to arrayed compounds – biochemical, biotinylated probe, 635/667 nm fluorescence, primary screen (AID 1094).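 Also: score merges spot fluorescence near 667 nm with spot signal-to-noise ratio.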 To be noted: small-molecule microarray, higher = more signal.
For test [18], the system named is Noggin (protein binding on small-molecule microarray). Description: small molecules binding Noggin protein – biochemical, 635/667 nm fluorescence, primary screen (AID 1095).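 Also: score merges 667 nm feature fluorescence with signal to noise over triplicate slides.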 The settings on record: 635 nm fluorescence, higher = more signal.
Test [19] concerns the target Neurogenic locus notch homolog protein 3 (Homo sapiens) (UniProt Q9UM47). Description: small molecules binding NOTCH3 protein – biochemical, 635/667 nm fluorescence, primary screen (AID 1096). The settings on record: small-molecule microarray, 635 nm fluorescence, higher = more signal.
A short description of test [20]: probe aEGFR binding to arrayed compounds – biochemical, biotinylated probe, 635/667 nm fluorescence, primary screen (AID 1097).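 Also: probe is a biotinylated anti-EGFR antibody binding compounds printed on slides; score combines fluorescence near 667 nm and signal to noise of each spot.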 The settings on record: small-molecule microarray, higher = more signal.

The source made the active and inactive calls.

Sequence of Neurogenic locus notch homolog protein 3 (Homo sapiens) (Q9UM47 whole entry, looked up): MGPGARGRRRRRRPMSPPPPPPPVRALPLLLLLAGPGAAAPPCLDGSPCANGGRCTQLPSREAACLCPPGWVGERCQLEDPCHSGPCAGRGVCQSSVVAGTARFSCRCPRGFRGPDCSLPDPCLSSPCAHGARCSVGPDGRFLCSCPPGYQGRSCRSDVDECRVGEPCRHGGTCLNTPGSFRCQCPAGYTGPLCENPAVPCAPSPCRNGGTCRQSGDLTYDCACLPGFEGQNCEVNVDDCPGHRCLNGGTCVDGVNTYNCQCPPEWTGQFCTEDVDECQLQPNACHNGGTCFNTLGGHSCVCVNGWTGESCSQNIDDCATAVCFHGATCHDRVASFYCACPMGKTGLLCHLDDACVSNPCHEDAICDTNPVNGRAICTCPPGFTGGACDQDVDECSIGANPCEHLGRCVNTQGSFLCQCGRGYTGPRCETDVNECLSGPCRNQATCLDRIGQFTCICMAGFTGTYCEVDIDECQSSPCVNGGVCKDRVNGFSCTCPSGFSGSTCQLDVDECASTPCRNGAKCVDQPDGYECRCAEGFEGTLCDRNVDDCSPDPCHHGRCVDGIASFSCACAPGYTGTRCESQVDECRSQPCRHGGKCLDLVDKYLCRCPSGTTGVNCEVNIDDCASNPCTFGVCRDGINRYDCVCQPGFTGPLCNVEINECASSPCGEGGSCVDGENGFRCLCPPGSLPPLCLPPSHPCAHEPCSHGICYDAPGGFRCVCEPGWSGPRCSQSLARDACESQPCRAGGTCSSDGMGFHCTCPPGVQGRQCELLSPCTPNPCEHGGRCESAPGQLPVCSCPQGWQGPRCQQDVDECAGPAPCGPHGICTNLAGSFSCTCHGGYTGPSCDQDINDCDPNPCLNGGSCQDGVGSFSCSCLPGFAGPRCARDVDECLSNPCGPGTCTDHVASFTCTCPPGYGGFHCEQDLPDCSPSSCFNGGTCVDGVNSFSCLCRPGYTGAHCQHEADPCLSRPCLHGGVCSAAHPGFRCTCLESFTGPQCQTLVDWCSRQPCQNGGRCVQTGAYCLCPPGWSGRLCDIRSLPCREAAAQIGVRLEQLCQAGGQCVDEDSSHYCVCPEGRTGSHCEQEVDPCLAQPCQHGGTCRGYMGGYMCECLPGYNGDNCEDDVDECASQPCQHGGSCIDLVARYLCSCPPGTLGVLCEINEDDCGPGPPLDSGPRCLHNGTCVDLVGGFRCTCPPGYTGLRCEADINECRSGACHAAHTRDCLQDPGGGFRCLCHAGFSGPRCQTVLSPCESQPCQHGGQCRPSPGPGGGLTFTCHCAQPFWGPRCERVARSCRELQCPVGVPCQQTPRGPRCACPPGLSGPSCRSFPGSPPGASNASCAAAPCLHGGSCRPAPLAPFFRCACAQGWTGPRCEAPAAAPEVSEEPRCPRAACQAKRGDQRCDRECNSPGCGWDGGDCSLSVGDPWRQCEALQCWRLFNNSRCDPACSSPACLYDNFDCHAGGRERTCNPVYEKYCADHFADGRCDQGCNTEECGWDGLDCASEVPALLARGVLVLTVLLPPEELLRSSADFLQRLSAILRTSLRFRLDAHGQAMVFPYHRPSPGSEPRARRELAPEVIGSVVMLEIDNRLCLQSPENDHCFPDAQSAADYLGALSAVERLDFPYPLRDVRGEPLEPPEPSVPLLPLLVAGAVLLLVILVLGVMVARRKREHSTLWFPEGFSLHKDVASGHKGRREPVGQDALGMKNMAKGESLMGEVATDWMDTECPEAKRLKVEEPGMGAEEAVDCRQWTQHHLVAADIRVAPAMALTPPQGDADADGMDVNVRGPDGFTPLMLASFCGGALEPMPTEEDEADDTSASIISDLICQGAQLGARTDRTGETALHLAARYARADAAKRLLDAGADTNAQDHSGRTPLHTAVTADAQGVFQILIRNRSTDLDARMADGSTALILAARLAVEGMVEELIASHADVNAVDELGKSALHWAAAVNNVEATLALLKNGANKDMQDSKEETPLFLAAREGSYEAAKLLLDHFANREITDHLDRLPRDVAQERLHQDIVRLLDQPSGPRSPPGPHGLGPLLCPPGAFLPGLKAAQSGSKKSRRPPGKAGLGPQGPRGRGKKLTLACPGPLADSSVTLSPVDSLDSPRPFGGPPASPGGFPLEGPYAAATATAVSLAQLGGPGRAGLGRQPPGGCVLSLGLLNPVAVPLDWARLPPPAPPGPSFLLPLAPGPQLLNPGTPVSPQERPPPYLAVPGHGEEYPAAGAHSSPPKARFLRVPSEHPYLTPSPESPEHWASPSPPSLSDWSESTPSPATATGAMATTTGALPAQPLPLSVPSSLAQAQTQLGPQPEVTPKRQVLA
Sequence of Neurogenic locus notch homolog protein 2 (Homo sapiens) (Q04721 whole entry, looked up, canonical isoform): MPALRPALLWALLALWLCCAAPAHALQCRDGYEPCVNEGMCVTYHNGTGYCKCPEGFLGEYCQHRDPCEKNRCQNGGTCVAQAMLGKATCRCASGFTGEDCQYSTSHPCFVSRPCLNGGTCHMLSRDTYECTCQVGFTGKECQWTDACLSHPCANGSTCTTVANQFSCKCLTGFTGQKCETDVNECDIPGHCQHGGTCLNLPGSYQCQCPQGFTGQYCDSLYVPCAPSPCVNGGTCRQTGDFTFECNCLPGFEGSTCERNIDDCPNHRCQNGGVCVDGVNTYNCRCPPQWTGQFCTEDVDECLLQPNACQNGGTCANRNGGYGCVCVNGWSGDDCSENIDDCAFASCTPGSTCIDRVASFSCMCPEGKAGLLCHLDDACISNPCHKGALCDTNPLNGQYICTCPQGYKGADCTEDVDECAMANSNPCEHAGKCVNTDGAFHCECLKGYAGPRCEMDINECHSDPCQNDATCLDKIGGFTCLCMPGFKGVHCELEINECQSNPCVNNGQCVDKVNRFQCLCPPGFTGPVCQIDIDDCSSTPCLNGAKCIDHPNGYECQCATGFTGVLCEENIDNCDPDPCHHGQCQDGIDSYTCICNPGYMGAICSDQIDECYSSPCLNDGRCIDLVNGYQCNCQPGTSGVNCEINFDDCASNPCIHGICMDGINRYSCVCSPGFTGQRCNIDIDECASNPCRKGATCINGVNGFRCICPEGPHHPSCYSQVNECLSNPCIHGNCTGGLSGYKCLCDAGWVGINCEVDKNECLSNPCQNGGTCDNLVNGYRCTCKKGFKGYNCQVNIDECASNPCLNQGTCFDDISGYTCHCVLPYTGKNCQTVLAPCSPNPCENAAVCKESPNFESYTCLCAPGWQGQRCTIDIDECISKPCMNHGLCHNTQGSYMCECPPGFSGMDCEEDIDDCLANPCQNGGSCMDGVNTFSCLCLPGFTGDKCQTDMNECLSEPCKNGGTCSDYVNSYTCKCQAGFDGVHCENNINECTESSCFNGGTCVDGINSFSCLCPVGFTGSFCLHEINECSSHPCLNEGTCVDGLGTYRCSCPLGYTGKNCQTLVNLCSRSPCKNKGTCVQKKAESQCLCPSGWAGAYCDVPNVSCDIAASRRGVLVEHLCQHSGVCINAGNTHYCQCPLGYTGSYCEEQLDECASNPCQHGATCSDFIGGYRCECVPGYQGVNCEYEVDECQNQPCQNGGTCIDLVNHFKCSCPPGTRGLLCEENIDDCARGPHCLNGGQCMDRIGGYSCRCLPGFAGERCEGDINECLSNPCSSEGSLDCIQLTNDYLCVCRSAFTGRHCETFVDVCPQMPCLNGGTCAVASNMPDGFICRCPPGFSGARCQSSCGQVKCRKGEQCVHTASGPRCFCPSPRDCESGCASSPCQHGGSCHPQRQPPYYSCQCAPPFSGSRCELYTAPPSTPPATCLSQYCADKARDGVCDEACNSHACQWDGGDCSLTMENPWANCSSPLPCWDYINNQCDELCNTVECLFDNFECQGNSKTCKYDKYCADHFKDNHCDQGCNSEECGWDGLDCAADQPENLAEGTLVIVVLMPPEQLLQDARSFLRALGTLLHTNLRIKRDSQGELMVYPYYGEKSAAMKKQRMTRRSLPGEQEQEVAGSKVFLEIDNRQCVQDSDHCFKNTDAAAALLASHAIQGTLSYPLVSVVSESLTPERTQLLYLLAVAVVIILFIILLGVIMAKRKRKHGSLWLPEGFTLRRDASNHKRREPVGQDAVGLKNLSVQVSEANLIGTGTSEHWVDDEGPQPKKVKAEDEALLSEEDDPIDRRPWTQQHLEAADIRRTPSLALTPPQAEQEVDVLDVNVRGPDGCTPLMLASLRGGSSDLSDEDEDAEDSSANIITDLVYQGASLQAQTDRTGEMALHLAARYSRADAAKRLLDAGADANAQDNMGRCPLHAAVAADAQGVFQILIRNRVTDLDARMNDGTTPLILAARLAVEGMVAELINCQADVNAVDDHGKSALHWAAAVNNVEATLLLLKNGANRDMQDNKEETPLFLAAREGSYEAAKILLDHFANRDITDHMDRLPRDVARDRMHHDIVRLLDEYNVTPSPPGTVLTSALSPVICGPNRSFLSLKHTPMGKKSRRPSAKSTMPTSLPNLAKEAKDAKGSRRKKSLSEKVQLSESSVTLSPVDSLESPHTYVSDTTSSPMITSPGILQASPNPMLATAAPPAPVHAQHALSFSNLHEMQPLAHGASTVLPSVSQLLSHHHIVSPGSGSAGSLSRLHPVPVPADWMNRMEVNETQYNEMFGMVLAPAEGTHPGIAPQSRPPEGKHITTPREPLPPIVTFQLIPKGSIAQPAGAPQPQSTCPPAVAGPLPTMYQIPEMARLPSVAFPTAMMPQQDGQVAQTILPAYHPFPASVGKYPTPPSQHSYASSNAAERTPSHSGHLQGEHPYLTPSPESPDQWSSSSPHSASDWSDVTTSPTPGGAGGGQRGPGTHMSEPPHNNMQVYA

For the compound `[N-]=[N+]=NCc1ccccc1[C@@H]1OC(c2ccc(OCCCO)cc2)=N[C@]1(Cc1ccccc1)C(=O)NCc1ccccc1`, the composite z-score is -0.158 in test [1]; -0.649 in test [2]; 0.227 in [3]; 0.22 in test [4]; 1.3 in [5]; 1.56 in test [6]. Besides, the composite z-score was 0.744 in [7]; 0.846 in test [9]; 0.0373 in test [10]; 0.872 in test [11]; 3.12 in test [15]; 0.239 in test [17]. The results for the composite z-score in test [18], in test [19] and in [20] were -0.0171, 0.672 and -0.117, respectively. Besides, the z-score in test [8] was -2.16 (inactive); in test [12], 1.26 (inactive); in [13], 0.8 (inactive); in [14] it was 8.96 (active); in test [16], 0.615 (inactive).
Regarding `CN(C)CCCCNC(=O)[C@H]1C[C@H]2C(=O)N[C@@H](Cc3ccccc3)C(=O)N2[C@H]1c1cccc(OCCO)c1`, the composite z-score in test [1] was 0.863; in [2], 0.46; in test [3] it was -0.158; in test [4] it was -0.436; in [5] it was -0.252; in test [6], 0.136. Moreover, the composite z-score in test [7] was 0.606; in [9], -0.549; in test [10], 0.0092; in [11], 0.193; in [15], 0.33; in test [17], -0.0924. Moreover, the results for the composite z-score in test [18], in [19] and in test [20] were 0.622, 0.307 and -0.0512, respectively. The z-score was 3.32 (inactive) in test [8]; -1.11 (inactive) in [12]; 0.0737 (inactive) in test [13]; -0.247 (inactive) in [14]; 1.13 (inactive) in test [16].
`CO[C@H]1O[C@H](CO)[C@@H](OC(=O)Nc2ccccc2)[C@@H]2OC(=O)[C@H](Cc3ccccc3)C/C=C/C[C@@H](Cc3ccccc3)C(=O)O[C@@H]12`: the composite z-score in test [1] came out at 0.146; in test [2], 0.779; in test [3] it was 0.0732; in test [4], 0.775; in test [5] it was 1.48; in test [6], 1.14. In addition, the composite z-score in test [7] was 1.04; in [9], 0.654; in test [10], -0.0296; in test [11], 1.55; in [15], 2.58; in test [17], -0.104. The composite z-score in test [18] turned out to be 0.107; in [19] it was 0.702; in [20] it was 0.0308. In addition, the z-score in test [8] was -1.64 (inactive); in test [12] it was -1.03 (inactive); in test [13], -0.0378 (inactive); in test [14], 1.9 (inactive); in test [16], 0.588 (inactive).
As for `CCOC(=O)C1=C(C(=O)OCC)N(S(=O)(=O)CC[Si](C)(C)C)[C@H](c2ccccc2)CC1`, the composite z-score in [1] is 0.208; in test [2], 0.0516; in test [3], -0.0066; in test [4], 0.2; in test [5] it was 1.53; in test [6] it was -0.0059. Also, the composite z-score in [7] came to 0.884; in test [9], 0.917; in test [10] it was 0.0623; in test [11] it was 1.03; in test [15], 1.84; in test [17], 0.138. Besides, the values for the composite z-score in test [18], in [19] and in test [20] were 0.472, 1.07 and 0.108, respectively. In addition, the z-score in test [8] was -2.55 (inactive); in test [12], 0.807 (inactive); in test [13], 1.83 (inactive); in test [14], 1.85 (inactive); in [16], -0.219 (inactive).
As to `O=C1C2C=CC(C(O)c3ccc([N+](=O)[O-])cc3)N(Nc3ccccc3)C2C(=O)N1c1ccccc1` (stereo not given), the composite z-score in test [1] is -0.228; in test [2], 0.0467; in [3] it was 0.0589; in test [4], -0.115; in [5] it was 1.4; in test [6], 1.07. For the same compound, the composite z-score in test [7] was 1.25; in test [9] it was 0.564; in test [10], 0.211; in test [11], 0.44; in test [15], 2.68; in [17] it was -0.0469. Besides, the composite z-score in [18] is -0.456; in test [19], 1.03; in test [20], -0.0509. In addition, the z-score is -0.699 (inactive) in test [8]; -0.247 (inactive) in test [12]; 0.485 (inactive) in test [13]; 0.495 (inactive) in test [14]; -0.8 (inactive) in test [16].

For the origin of these results see PubChem BioAssay.
